The list is not random: actives were taken first. Their share in the collection is about 21%.
Pf growth 48h – Primary qHTS for delayed death inhibitors of the malarial parasite plastid, 48 hour incubation. 5.9% of 310,000 active. AID 504832, 2011. Potency, µM (series often up to 28.7 µM), without a hit: top-dose activity change, negative = inhibition, hits mostly inhibitors. P. falciparum luciferase growth in erythrocytes, 48 h; active = well fitted inhibition curve with a large enough effect; inconclusive = small, poorly fitted or top-dose-only effect, or another doubt; inactive = no such curve, though single readings can be large or run the other way; note: potency is the fitted concentration of half-maximal effect; % is set by controls: 0 for no effect and ±100 for the full control effect
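First compound was added to culture medium, then infected red cells at 0.1% parasitemia and 2% hematocrit (final). After incubation at 37 C under 5% CO2, luciferase detection reagent was dispensed and light output recorded.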
Pf growth 96h – Primary qHTS for delayed death inhibitors of the malarial parasite plastid, 96 hour incubation; AID 504834, 2011; P. falciparum luciferase reporter growth, 96 h; 6.9% of 320,000 active; Potency, µM (top dose mostly 28.7 µM), inactives show top-dose activity change, negative = inhibition, usual class: inhibitors; active = well fitted inhibition curve with a large enough effect; inconclusive = small, poorly fitted or top-dose-only effect, or another doubt; inactive = no such curve, though single readings can be large or run the other way; note: potency is the fitted concentration of half-maximal effect; % is set by controls: 0 for no effect and ±100 for the full control effect
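Luminescence readout: decreased luciferase signal marks inhibited growth of reporter-expressing P. falciparum in infected red cells (2% hematocrit, 0.05% parasitemia final), exposed to compound two generations (96 h, 37 C, 5% CO2).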
NS1 function inh – qHTS Assay for Inhibitors of Influenza NS1 Protein Function | 0.4% of 270,000 active | Potency, µM (doses to about 46.1 µM), for the others: top-dose activity, positive = more growth; note: potency is the fitted concentration of half-maximal effect; actives are rising curves; nearly all actives have a fitted effect of over 50% in size
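In this qHTS, NS1 from influenza A is expressed in budding yeast, where it slows growth. Cells are switched from glucose to 2% galactose medium (pH 6.0, -URA), treated with compound, and growth recovery is read at OD600.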
SARS PLpro yeast – qHTS of Yeast-based Assay for SARS-CoV PLP; 0.19% of 330,000 active; Potency, µM (titrated, usually from 32.9 µM), for inactives: top-dose activity, positive = growth rescue, actives largely listed as activators; S. cerevisiae expressing SARS-CoV PLpro, growth rescue; note: potency is the fitted concentration of half-maximal effect; 0% is about no effect; nearly all actives have a fitted effect of over 55% in size
Shiga toxin inh – A qHTS for Small Molecule Inhibitors of Shiga Toxin; Vero cells, Shiga toxin protein synthesis inhibition reporter; inhibition, % at 38.7 µM; 9.2% of 290,000 active; AID 2315, 2010; in the data active = inhibition mostly above about 28%, no sharp cut-off; inactive = mostly below about 43%; note: 0% is about no effect
Cycloheximide cs – Cycloheximide Counterscreen for Small Molecule Inhibitors of Shiga Toxin; cell reporter, cycloheximide protein synthesis inhibition counterscreen; 12% of 300,000 active; max response, %; in the data active = max response mostly above about 13%, no sharp cut-off; inactive = mostly below about 14%; note: read at 38.3 µM for the half of the compounds with a filed dose; 0% is about no effect
* hit, by the source's call; i = inactive; ? = inconclusive; . = no result shown. Unless noted, calls come from the whole dose curve.

SMILES | Pf growth 48h | Pf growth 96h | NS1 function inh | SARS PLpro yeast | Shiga toxin inh | Cycloheximide cs
Cc1cc(N)n2nc(C)c(-c3ccc(Cl)cc3)c2n1 | ? | -10% | -43% | -6% | 6 | 8
O=C(CCCN1C(=O)c2ccccc2C1=O)OC1CSCC1NC(=O)c1ccccc1 (stereo unspecified) | -19% | 9% | -2% | 6% | -9 | -2
Cc1ccccc1NC(=O)Cc1nnc(SCC(=O)NC2CCCC2)n1C | 5% | 7% | 9% | -2% | -2 | -5
COc1ccccc1NC(=O)C1CCN(C(=O)C2CC(=O)N(c3ccc(C)cc3)C2)CC1 (stereo unspecified) | 3% | -12% | -3% | -1% | -5 | -6
COc1ccc(N2CCN(CCCNC(=O)C(=O)c3c(C)n(C)c4ccccc34)CC2)cc1 | ? | 15µM* | 3% | -1% | -7 | 0
O=C(Nc1ccccc1F)NC1CCCc2ccccc21 (stereo unspecified) | ? | ? | -3% | -3% | 34* | 12
O=C(NCc1ccco1)C1CCN(S(=O)(=O)c2ccccc2C(F)(F)F)CC1 | 10µM* | ? | . | 3% | . | .
Cc1cc(C(=O)CS(=O)(=O)c2ccccc2)cc(C)c1OC(=O)N(C)C | ? | ? | . | -2% | 62* | 25*
Fc1ccc(NC(=S)N2CCN(c3cccc(C(F)(F)F)c3)CC2)cc1 | 0% | 3% | 2% | -32% | -9 | -4
COc1ccc(CC(=O)OCC(=O)NC2CCCCCC2)cc1OC | -1% | 3% | . | 1% | . | .
COc1ccc(CCNC(=S)NCCc2ccc(OC)c(OC)c2)cc1OC | 6.6µM* | 13µM* | 0% | 0% | -6 | -3
COCCn1c(C)cc(/C=C(\C#N)C(=O)OCC(=O)N(C)c2c(N)n(Cc3ccccc3)c(=O)[nH]c2=O)c1C | ? | 13µM* | . | -2% | . | .
CC(=O)Nc1ccc(OCc2cnc(Cl)s2)cc1 | 29% | -13% | 1% | 0% | 35 | 25*
COc1cccc(NC(=S)/C(=C(\[O-])c2cc(C)n(-c3ccccc3F)c2C)[n+]2ccc(N(C)C)cc2)c1 | ? | 4.1µM* | 10% | 1% | 76 | 26*
Cc1cc(C(=O)CSc2nc3ccc(Cl)cc3[nH]2)c(C)n1CC1CCCO1 (stereo unspecified) | . | ? | 21% | -6% | 44 | 13
COC(=O)c1nnn(-c2ccsc2C(=O)OC)c1C(=O)OC | 13% | 0% | . | 2% | -12 | -3
CC(=O)c1sc(NC(=O)CSC(C)C(=O)Nc2cc(C)on2)nc1-c1ccccc1 (stereo unspecified) | -17% | ? | . | 1% | . | .
CCCC/C=C/[C@H](c1ccccc1)[C@H](CO)Cc1cnc2ccccc2c1 | . | . | . | . | 13 | -2
CS(=O)(=O)N1CCN(c2ccc(NC(=O)c3ccc(Br)o3)cc2)CC1 | 141% | 200% | -4% | 8% | 110* | 43*
O=C(NCc1ccco1)C(c1cccs1)N(C(=O)C1COc2ccccc2O1)c1cccc(O)c1 (stereo unspecified) | 10µM* | ? | -11% | -2% | 16 | 12
CC1(C)Cc2c(sc(/N=C/N3CCCC3)c2C#N)C(C)(C)N1 | -10% | 40% | 4% | 10% | 11 | -2
FC(F)(F)c1cc(N2CCN(Cc3ccccc3)CC2)c2ccccc2n1 | ? | 9.3µM* | -3% | 2% | 9 | 2
CCN1CCN(c2ncnc3c2cnn3-c2ccc(Cl)cc2)CC1 | 108% | -94% | 3% | -2% | 74* | 45*
O=C(CSc1nnc(-c2ccccn2)o1)Nc1ccccc1F | 134% | ? | 7% | -12% | 74* | 25*
CC(=O)N1c2ccccc2N(Cc2ccc(C)cc2C)C(=O)C1(C)C | . | 1.7µM* | -49% | -8% | -19 | -5
C/C(=N/NC(=O)CN1CCN(S(=O)(=O)c2ccc(C)cc2)CC1)c1cccc(O)c1 | -14% | -12% | 0% | 0% | -1 | 1
CN(C)S(=O)(=O)c1ccc(NC(=O)c2ccccn2)cc1 | 148% | -3% | -4% | -1% | 112* | 34*
O=C(Nc1cccc(-c2cn3ccccc3n2)c1)c1cc2ccccc2oc1=O | -12% | 0% | 12% | -5% | 71* | 59*
O=C(Nc1ccc(-c2nc3ccccc3o2)c(O)c1)c1cc(-n2cnnc2)ccc1Cl | 9.3µM* | -16% | ? | 0% | 15 | 6
COC(c1ccccc1)c1nnc(CCC(=O)N(C)CCOc2ccccc2)o1 (stereo unspecified) | 7% | -8% | -7% | 0% | 59* | 28*

Source: PubChem (National Center for Advancing Translational Sciences (NCATS))
